Assay [1] is described as follows: ATG_CRE_CIS: Attagene CIS-FACTORIAL HepG2 Assay for human cAMP Responsive Element (CRE) binding protein 3 (AID 2282926). To be noted: HepG2 CRE cis-reporter, Attagene multiplexed mRNA; actives raise or lower the signal. In short, it runs like this: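 Multiplexed transcription-unit reporters transfected into HepG2; 24 h dosing; RT-PCR/capillary electrophoresis fluorescence read-out; bidirectional fit vs DMSO.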

Assay [2] has as its target CCAAT/enhancer-binding protein beta (Homo sapiens) (UniProt P17676). Description: ATG_C_EBP_CIS: Attagene CIS-FACTORIAL HepG2 Assay for human CCAAT/Enhancer Binding Protein (C/EBP) beta (AID 2282927). To be noted: HepG2 Attagene cis-factorial transcription factor reporter; actives raise or lower the signal. In short, it runs like this:
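Transiently transfected HepG2 (MRTU library, endogenous TF-driven promoters); 24 h dosing; total RNA → oligo(dT) RT → PCR → 6-FAM primer extension → HpaI digest → CE; fit bidirectionally vs DMSO.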

Assay [3] in a line: ATG_CMV_CIS: Attagene CIS-FACTORIAL HepG2 Assay for human CMV (Internal Marker) (AID 2282928).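 Note: endpoint acts as a background internal control marker rather than a target.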 Conditions: HepG2 CMV promoter reporter, transcription factor profiling; actives raise or lower the signal. In short, it runs like this:
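Cell system: HepG2, transiently transfected multiple reporter units under cis promoters. Exposure: 24 h. Detection: RT-PCR, FAM labeling, HpaI digestion, capillary electrophoresis. Analysis: bidirectional, DMSO baseline.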

Assay [4] is described as follows: ATG_DR4_LXR_CIS: Attagene CIS-FACTORIAL HepG2 Assay for human Liver X Receptor (LXR), DR4 submotif (AID 2282929). To be noted: HepG2 Attagene DR4 cis-reporter, mRNA transcription; actives raise or lower the signal. In short, it runs like this: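 Endogenous factor activity at a DR4 cis-element is read as reporter mRNA in transiently transfected HepG2 cells. Exposure lasts 24 h; transcripts are amplified, fluorescently labelled and sized by capillary electrophoresis, with DMSO as baseline.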

In assay [5] the target is Aryl hydrocarbon receptor (Homo sapiens) (UniProt P35869). Description: ATG_Ahr_CIS: Attagene CIS-FACTORIAL HepG2 Assay for human Aryl Hydrocarbon Receptor (Ahr) (AID 2282930). Conditions: HepG2 AhR cis-factorial reporter transcription; actives raise or lower the signal. In short, it runs like this: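 Read-out: reporter mRNA quantified by RT-PCR with fluorescent primer extension and capillary electrophoresis. Human HepG2 liver cells carried transfected cis-promoter reporter units and were exposed to chemical for 24 h; gain or loss fitted relative to DMSO.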
Chain of Aryl hydrocarbon receptor (Homo sapiens) (P35869 whole entry, looked up): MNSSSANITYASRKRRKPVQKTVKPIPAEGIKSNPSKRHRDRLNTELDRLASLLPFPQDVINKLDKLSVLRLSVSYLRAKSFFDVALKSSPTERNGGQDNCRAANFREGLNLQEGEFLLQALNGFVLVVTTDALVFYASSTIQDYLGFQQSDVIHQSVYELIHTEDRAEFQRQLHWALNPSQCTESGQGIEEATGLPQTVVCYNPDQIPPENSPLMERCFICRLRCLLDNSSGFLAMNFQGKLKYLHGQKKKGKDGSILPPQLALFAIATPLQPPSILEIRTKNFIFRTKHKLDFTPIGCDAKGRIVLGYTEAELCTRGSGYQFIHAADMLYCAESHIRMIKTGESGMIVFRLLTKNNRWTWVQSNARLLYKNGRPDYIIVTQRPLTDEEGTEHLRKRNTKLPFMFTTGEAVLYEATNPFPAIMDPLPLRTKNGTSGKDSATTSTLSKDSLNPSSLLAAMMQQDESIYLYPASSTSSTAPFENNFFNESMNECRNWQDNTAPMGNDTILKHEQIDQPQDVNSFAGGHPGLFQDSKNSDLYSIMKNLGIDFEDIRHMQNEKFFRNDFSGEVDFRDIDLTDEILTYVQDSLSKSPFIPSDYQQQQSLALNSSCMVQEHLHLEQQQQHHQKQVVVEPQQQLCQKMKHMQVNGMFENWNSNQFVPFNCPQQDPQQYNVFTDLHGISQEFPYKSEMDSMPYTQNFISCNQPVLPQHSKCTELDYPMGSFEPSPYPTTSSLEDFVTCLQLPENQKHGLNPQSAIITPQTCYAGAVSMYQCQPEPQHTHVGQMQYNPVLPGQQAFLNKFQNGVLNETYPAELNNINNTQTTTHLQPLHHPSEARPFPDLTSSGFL

A short description of assay [6]: ATG_AP_1_CIS: Attagene CIS-FACTORIAL HepG2 Assay for human Activator Protein 1 (AP-1) (AID 2282931). Conditions: HepG2 Attagene cis-factorial AP-1 reporter mRNA; actives raise or lower the signal. The gist of the method: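 Fluorescence of labelled PCR fragments separated by capillary electrophoresis gives reporter mRNA levels. HepG2 with transfected cis-regulated reporter units, 24 h exposure; DMSO serves as baseline for bidirectional curve fits.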

A short description of assay [7]: ATG_AP_2_CIS: Attagene CIS-FACTORIAL HepG2 Assay for human Activator Protein 2 (AP-2) (AID 2282932). To be noted: HepG2 AP-2 cis-reporter, Attagene transcription factor profiling; actives raise or lower the signal. In short, it runs like this:
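Multiplexed mRNA reporter assay in HepG2: cis-regulated units report endogenous factor activity after 24 h treatment. Fluorescence from capillary electrophoresis of RT-PCR products gives the signal, with DMSO as baseline.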

Assay [8] is described as follows: ATG_BRE_CIS: Attagene CIS-FACTORIAL HepG2 Assay for human Bone Morphogenetic Protein (BMP) Response Element (BRE) (AID 2282933). To be noted: HepG2 BMP response element reporter, Attagene transcription factor profiling; actives raise or lower the signal. The gist of the method: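 Endogenous transcription factor activity read in transiently transfected HepG2 cells after 24 h chemical exposure. Bidirectional curve fitting against DMSO; readout is reporter transcript level by RT-PCR with capillary electrophoresis of labelled products.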

For assay [9], the target named is Retinoic acid receptor alpha (Homo sapiens) (UniProt P10276). As to the kind of experiment: ATG_DR5_RAR_CIS: Attagene CIS-FACTORIAL HepG2 Assay for human Retinoic Acid Receptor Alpha (RARE), DR5 submotif (AID 2282934).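 For AC50: reporter responds to endogenous RAR alpha beta and gamma in HepG2 not RARA alone.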 To be noted: HepG2 Attagene cis-factorial RARE DR5 reporter, mRNA; actives raise or lower the signal. In short, it runs like this:
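Read-out: DR5-driven reporter transcript measured by RT-PCR, 6-FAM primer extension, HpaI digest and capillary electrophoresis. Human HepG2 liver cells carry transiently transfected cis-element reporter constructs; dosing lasts 24 h. Gain or loss of signal fitted against DMSO baseline.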

In assay [10] the target is Transcription factor E2F1 (Homo sapiens) (UniProt Q01094). Description: ATG_E2F_CIS: Attagene CIS-FACTORIAL HepG2 Assay for human E2F Transcription Factor 1 (AID 2282935). Conditions: HepG2 Attagene cis-reporter, E2F reporter RNA transcripts; actives raise or lower the signal. In short, it runs like this: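 Measures reporter transcript levels via RT-PCR with capillary electrophoresis detection in HepG2 cells harboring cis-regulated reporter units; 24 h post-dose; bidirectional curve fitting with DMSO as baseline.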
Chain of Transcription factor E2F1 (Homo sapiens) (Q01094 whole entry, looked up): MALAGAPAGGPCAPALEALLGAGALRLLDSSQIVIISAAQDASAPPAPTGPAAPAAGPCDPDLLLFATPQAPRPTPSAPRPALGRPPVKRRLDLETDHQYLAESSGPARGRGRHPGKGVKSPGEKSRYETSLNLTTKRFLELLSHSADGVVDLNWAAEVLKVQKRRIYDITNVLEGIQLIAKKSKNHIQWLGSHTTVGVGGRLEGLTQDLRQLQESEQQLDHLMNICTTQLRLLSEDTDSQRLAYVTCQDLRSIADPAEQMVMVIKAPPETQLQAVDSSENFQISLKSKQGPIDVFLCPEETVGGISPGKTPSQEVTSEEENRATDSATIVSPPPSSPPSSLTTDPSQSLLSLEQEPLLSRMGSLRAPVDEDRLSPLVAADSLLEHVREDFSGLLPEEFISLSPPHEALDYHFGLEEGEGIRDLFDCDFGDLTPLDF

A short description of assay [11]: ATG_E_Box_CIS: Attagene CIS-FACTORIAL HepG2 Assay for human Enhancer Box (E-box) (AID 2282936). To be noted: HepG2 E-box cis-reporter transcription, actives raise or lower the signal. The gist of the method:
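First, HepG2 cells receive multiple cis-regulated reporter constructs by transient transfection. Next, chemicals are applied for 24 h. Finally, reporter mRNA is quantified via RT-PCR and capillary electrophoresis, with DMSO as baseline.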

Assay [12] in a line: ATG_M_61_CIS: Attagene CIS-FACTORIAL HepG2 Assay for M61 Transcription Factor (Internal Marker) (AID 2282937). To be noted: HepG2 Attagene CIS-FACTORIAL M61 internal marker reporter; actives raise or lower the signal. In short, it runs like this: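 This endpoint serves as an internal background control within a multiplexed HepG2 cis-reporter panel. Cells are exposed for 24 h; reporter mRNA is amplified, fluorescently labelled and sized by capillary electrophoresis, with DMSO as negative control.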

A short description of assay [13]: ATG_EGR_CIS: Attagene CIS-FACTORIAL HepG2 Assay for human Early Growth Response 1 (EGR1) (AID 2282938). Conditions: HepG2 Attagene CIS-FACTORIAL EGR reporter mRNA; actives raise or lower the signal. In short, it runs like this: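 HepG2, transient MRTU transfection (cis promoters), 24 h compound. RNA → RT (oligo-dT) → PCR → 6-FAM labelling → HpaI cut → CE fluorescence. Bidirectional fit, DMSO baseline.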

Assay [14] can be described thus: ATG_M_19_CIS: Attagene CIS-FACTORIAL HepG2 Assay for M19 Transcription Factor (Internal Marker) (AID 2282939). To be noted: HepG2 Attagene CIS-FACTORIAL M19 internal marker reporter; actives raise or lower the signal. The gist of the method:
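Internal marker readout, fitted in both directions against DMSO, from HepG2 cells carrying transfected cis-element reporter constructs; RT-PCR and capillary electrophoresis of reporter mRNA after 24 h exposure.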

Assay [15] is described as follows: ATG_ERE_CIS: Attagene CIS-FACTORIAL HepG2 Assay for Estrogen Response Element (ERE) (AID 2282940). Conditions: HepG2 ERE cis-reporter, Attagene RNA transcript; actives raise or lower the signal. The gist of the method:
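After 24 h compound treatment, RNA from transfected HepG2 cells was reverse-transcribed, reporter cDNA PCR-amplified, FAM-labelled, HpaI-cut and resolved by capillary electrophoresis. ERE-driven cis reporter transcripts reflect endogenous factors; gain or loss scored against DMSO.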

A short description of assay [16]: ATG_Ets_CIS: Attagene CIS-FACTORIAL HepG2 Assay for human Erythroblast Transformation Specific (ETS) (AID 2282941). Conditions: HepG2 ETS cis-reporter transcription, actives raise or lower the signal. In short, it runs like this: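 After transient cis-reporter transfection, HepG2 cells receive test chemical for 24 h. Reporter mRNA levels, measured by RT-PCR and capillary electrophoresis fluorescence, are analysed bidirectionally relative to the DMSO baseline.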

The target of assay [17] is Hepatocyte nuclear factor 3-beta (Homo sapiens) (UniProt Q9Y261). Description: ATG_FoxA2_CIS: Attagene CIS-FACTORIAL HepG2 Assay for human Forkhead box A2 (FOXA2) (AID 2282942). To be noted: HepG2 cis-reporter transcription factor activity, 24 h; actives raise or lower the signal. The gist of the method: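 Cells: HepG2, transient multiplex reporter transfection. Exposure 24 h. Detection: reporter-specific RT-PCR, fluorescent labelling, restriction digest, capillary electrophoresis. Analysis: bidirectional curve fit, DMSO as negative control.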
Chain of Hepatocyte nuclear factor 3-beta (Homo sapiens) (Q9Y261 whole entry, looked up): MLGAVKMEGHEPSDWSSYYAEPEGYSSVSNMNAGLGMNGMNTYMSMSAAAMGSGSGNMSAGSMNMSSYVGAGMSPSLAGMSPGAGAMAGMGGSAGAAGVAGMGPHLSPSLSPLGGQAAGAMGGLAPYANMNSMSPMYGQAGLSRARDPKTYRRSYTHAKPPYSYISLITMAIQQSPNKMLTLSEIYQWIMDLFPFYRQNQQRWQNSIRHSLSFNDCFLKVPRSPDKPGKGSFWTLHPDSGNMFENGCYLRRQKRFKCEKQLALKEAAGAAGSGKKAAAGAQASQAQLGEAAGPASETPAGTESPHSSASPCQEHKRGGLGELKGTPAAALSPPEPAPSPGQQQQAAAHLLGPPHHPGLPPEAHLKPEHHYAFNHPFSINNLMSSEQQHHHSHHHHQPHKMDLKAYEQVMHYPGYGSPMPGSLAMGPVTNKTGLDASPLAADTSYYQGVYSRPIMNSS

The nature of assay [18]: ATG_FoxO_CIS: Attagene CIS-FACTORIAL HepG2 Assay for human Forkhead box O (FoxO) (AID 2282943). To be noted: HepG2 Attagene cis-reporter, FoxO element, mRNA; actives raise or lower the signal. The gist of the method:
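Read-out: fluorescence of 6-FAM-labelled reporter cDNA fragments resolved by capillary electrophoresis. Transiently transfected HepG2 cells were dosed for 24 h; activity fitted in both directions relative to DMSO controls.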

Assay [19] in a line: ATG_GATA_CIS: Attagene CIS-FACTORIAL HepG2 Assay for human GATA Binding Protein (AID 2282944). To be noted: HepG2 GATA cis-element reporter, Attagene multiplex mRNA; actives raise or lower the signal. The gist of the method: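 Reporter transcripts from a GATA cis-regulated unit, among multiplexed reporters in transfected HepG2 cells, were measured by RT-PCR with capillary electrophoresis after 24 h dosing. Induction or loss scored relative to DMSO.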

The nature of assay [20]: ATG_GLI_CIS: Attagene CIS-FACTORIAL HepG2 Assay for human Zinc Finger Protein GLI1 (AID 2282945). Conditions: HepG2, Attagene cis-factorial reporter mRNA, GLI element; actives raise or lower the signal. In short, it runs like this: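 Transiently transfected HepG2 cells report endogenous transcription factor activity via cis-element-driven reporter units. After 24 h compound exposure, reporter mRNA was measured by RT-PCR with capillary electrophoresis; bidirectional fitting against DMSO baseline.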

Active and inactive are the calls of the source. Rule for the calls: active = hit-call score of the fitted dose curve at least 0.9, where 1 is the maximum; inactive = score below 0.9.

Experimental findings from PubChem BioAssay (EPA / NIEHS) are described below.

Chain of CCAAT/enhancer-binding protein beta (Homo sapiens) (P17676 whole entry, looked up): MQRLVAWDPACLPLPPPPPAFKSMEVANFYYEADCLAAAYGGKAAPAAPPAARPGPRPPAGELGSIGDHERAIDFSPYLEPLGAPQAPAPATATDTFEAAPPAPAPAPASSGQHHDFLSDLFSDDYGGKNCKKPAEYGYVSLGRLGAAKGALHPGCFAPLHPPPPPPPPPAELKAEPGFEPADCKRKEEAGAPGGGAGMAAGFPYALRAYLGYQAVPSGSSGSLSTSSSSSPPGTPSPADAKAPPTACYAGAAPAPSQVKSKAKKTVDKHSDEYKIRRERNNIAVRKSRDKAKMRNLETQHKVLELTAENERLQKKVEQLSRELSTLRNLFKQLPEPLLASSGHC
Chain of Retinoic acid receptor alpha (Homo sapiens) (P10276 whole entry, looked up): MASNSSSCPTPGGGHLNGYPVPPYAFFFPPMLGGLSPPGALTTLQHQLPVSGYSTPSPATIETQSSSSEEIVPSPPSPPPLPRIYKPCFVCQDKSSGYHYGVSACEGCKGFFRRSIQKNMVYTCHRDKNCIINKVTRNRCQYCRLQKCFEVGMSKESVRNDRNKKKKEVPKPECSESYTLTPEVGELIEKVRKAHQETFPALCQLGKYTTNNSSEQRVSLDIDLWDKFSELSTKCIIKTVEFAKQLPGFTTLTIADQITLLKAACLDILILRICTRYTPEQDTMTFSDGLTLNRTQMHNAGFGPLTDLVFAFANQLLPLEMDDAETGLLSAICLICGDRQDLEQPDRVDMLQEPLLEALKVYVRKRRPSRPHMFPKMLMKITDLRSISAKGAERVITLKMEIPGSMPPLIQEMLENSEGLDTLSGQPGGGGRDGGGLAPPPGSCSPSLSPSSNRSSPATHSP

Turning to `CC(C)Nc1ccc(Nc2ccccc2)cc1`, the molecule was called inactive in assay [1], in assay [2], in assay [5], in assay [7], in [8] and in assay [9]. For the same molecule, the outcome in [10], in assay [12], in assay [13], in [14], in assay [15] and in assay [16] was inactive. Moreover, the outcome in assay [17], in assay [18], in assay [19] and in assay [20] was inactive. Further, the AC50 in assay [3] was 60 µM (active); in [4], 32.4 µM (active); in [6] it was 60 µM (active); in assay [11], 54.8 µM (active).

On to `Cc1c([N+](=O)[O-])cc2c(c1[N+](=O)[O-])C(C)(C)CC2(C)C`, for which the molecule was called inactive in [1], in assay [2], in assay [4], in [5], in assay [6] and in assay [7]. Also, the outcome in assay [10], in [11], in assay [12], in [13], in [14] and in assay [15] was inactive. The outcome in assay [16], in assay [17], in assay [18], in assay [19] and in assay [20] was inactive. Further, the figures for the AC50 in [3], in assay [8] and in [9] were 100 µM (active), 100 µM (active) and 2.78 µM (active), respectively.

In the case of `CCCCOCC1CO1` (centres undefined), the molecule was classed as inactive in assay [1], in assay [2], in assay [3], in assay [4], in [5] and in assay [6]. In addition, the outcome in [7], in assay [8], in assay [9], in [10], in [11] and in [12] was inactive. The call in [13], in assay [14], in [15], in [16], in assay [17] and in assay [18] was inactive. In addition, the molecule was called inactive in [19] and in [20].

Regarding `CCOP(=S)(NC(C)C)Oc1ccccc1C(=O)OC(C)C` (centres undefined), the call in assay [1], in [2], in assay [3], in [5], in assay [6] and in assay [7] was inactive. The molecule was called inactive in [8], in assay [9], in [10], in assay [11], in [13] and in [14]. In addition, the molecule was classed as inactive in assay [16], in [17], in [18], in [19] and in assay [20]. For the same molecule, the AC50 in assay [4] is 26.5 µM (active); in [15], 11.3 µM (active).
